Data on eleven compounds can be found in PubChem BioAssay (NCATS).

Records with an inconclusive call do not appear. Activity calls are given as the source filed them. Unless noted, calls come from the whole dose curve; as a rule, active = well fitted curve in the direction sought with a large enough effect; inconclusive = small, poorly fitted or top-dose-only effect, or another doubt; inactive = no such curve, though single readings can be large; an effect the other way counts as inactive or inconclusive. Non-standard residues stand in square brackets, D forms with d. Residues, ends and D or L forms follow the SMILES beside them. *: point of attachment. Nva = CCC[C@H](N)C(=O)O; Cbz = O=C(OCc1ccccc1)*

The nature of assay [1]: Quantitative High-Throughput drug screen in 47 multiple myeloma cell lines against the NCATS MIPE library collection: KMS28BM_JCRB cell viability assay (AID 1919874). Note: nearly all actives have a fitted effect of over 35% in size. Note: potency is the fitted concentration of half-maximal effect. In short, it runs like this:
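MIPE 4.0 approved/investigational drugs; 500 cells/well; 48 h 37 °C humidified 5% CO2; CTG luminescence readout; DMSO = 100%, media = 0% viability.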

The nature of assay [2]: qHTS drug screen for cell cycle checkpoint inhibitors in PARPi-resistant BRCA-mutant ovarian cancer cell lines. (AID 1963452; calls by dose curve; note: potency is the fitted concentration of half-maximal effect). The conditions noted are these: PEO1/OlaR viability, CellTiter-Glo luminescence, 96 h; for Z-AUC: stronger effect = lower value. The procedure, abridged: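 PEO1, PEO4 and PEO1/OlaR ovarian cancer cells, 600 per well, exposed 96 h at 37C to a dilution series. Viability read by CellTiter-Glo luminescence, normalized to DMSO and empty wells; activity summarized as Z-AUC.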
On the technique in general: In qHTS, concentration-response curves come from the screen itself.

The nature of assay [3]: qHTS for identification of novel therapeutic agents for treatment of microphthalmiaassociated transcription factor (MiT) renal cell carcinoma (RCC) (AID 1963991; calls by dose curve; note: potency is the fitted concentration of half-maximal effect). The conditions noted are these: CellTiter-Glo, 48 h; for z-score: stronger effect = lower value; for Potency: active = Z-AUC below -0.8 in all three lines. The procedure, abridged:
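Three TFE3-fusion RCC lines (UOK109, UOK124, UOK145), 500 cells/well in complete medium, were treated with MIPE 4.0 compounds for 48 hours at 37 C. Viability was by CellTiter-Glo luminescence, normalized to DMSO (100%) and empty wells (0%); curves fitted over 11 concentrations.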

Assay [4] is described as follows: qHTS profiling for inhibitors of Plasmodium falciparum proliferation (AID 504749).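 Note: 0% = DMSO vehicle and full inhibition = artemisinin control; nearly all actives have a fitted effect of over 60% in size.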 Conditions: P. falciparum in erythrocytes, SYBR Green DNA, 72 h, at 12.8 µM (top of the series). In short, it runs like this: (§1)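 Parasite proliferation within erythrocytes, 72 h exposure. Endpoint: SYBR Green I fluorescence after overnight lysis at room temperature. Controls: 0.29 uM artemisinin, DMSO.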

In assay [5] the test system is 3D7. Described as above. Conditions: P. falciparum in erythrocytes, SYBR Green DNA, 72 h; series mostly up to 28.7 µM. In short, it runs like this:
as §1

Assay [6] concerns 7G8. The description is as above. The conditions noted are these: P. falciparum in erythrocytes, SYBR Green DNA, 72 h; series mostly up to 28.7 µM. In short, it runs like this:
as §1

For assay [7], the system named is AA1029. The description is as above. The conditions noted are these: P. falciparum in erythrocytes, SYBR Green DNA, 72 h; series mostly up to 28.7 µM. The procedure, abridged:
as §1

Assay [8] concerns AS120. The description is as above. The conditions noted are these: P. falciparum in erythrocytes, SYBR Green DNA, 72 h; series mostly up to 28.7 µM. In short, it runs like this:
as §1

In assay [9] the test system is ATS189. Described as above. The conditions noted are these: P. falciparum in erythrocytes, SYBR Green DNA, 72 h; series mostly up to 28.7 µM. The procedure, abridged:
as §1

The mark [10] stands for this setting: measured here: PEO1 parental Z-AUC.
[11] abbreviates: TFE3-RCC UOK109 viability, measured here: UOK109 Z-AUC.
The mark [12] stands for this setting: TFE3-RCC viability, measured here: UOK124 Z-AUC.
[13] abbreviates: TFE3-RCC viability, measured here: UOK145 Z-AUC.

On to `COC(=O)[C@H](CCCN=C(N)N)NS(=O)(=O)c1ccc(C)cc1`, for which, in assay [1], the Potency entry was “inactive”. In addition, the Z-AUC in [2] was 1.53 (inactive); in assay [2] (setting [10]), 1.46; in [2] (measured here: PEO4 Z-AUC), 1. In addition, the figures for the z-score in assay [3] (setting [11]), in assay [3] (setting [12]) and in [3] (setting [13]) were 0.843, 0.187 and 0.701, respectively.

As for `C[C@H](CCC(=O)O)[C@H]1CCC2C3C[C@H](O)[C@@H]4C[C@H](O)CC[C@]4(C)C3CC[C@@]21C` (stereo not given in full), the Potency entry in assay [1] is “inactive”. Further, the Z-AUC is 0.00585 (inactive) in assay [2], 0.454 in [2] (setting [10]) and 0.29 in assay [2] (measured here: PEO4 Z-AUC). For the same compound, the z-score in assay [3] (setting [11]) was 0.156; in [3] (setting [12]) it was 0.446; in assay [3] (setting [13]), 0.00817.

Consider `C[C@H]1COc2c(N3CCN(C)CC3)c(F)cc3c(=O)c(C(=O)O)cn1c23`, for which the Potency entry in [1] is “inactive”. In addition, the Z-AUC in assay [2] was -0.648 (inactive); in assay [2] (setting [10]) it was -0.279; in [2] (measured here: PEO4 Z-AUC) it was -0.579. Moreover, the z-score was 1.28 in [3] (setting [11]), 0.967 in [3] (setting [12]) and 1.39 in [3] (setting [13]).

Take `CCc1ccc(C(=O)Nc2cc(CN3CCN(C)CC3)cc(C(F)(F)F)c2)cc1C#Cc1cnc2ccnn2c1`: the Potency in assay [1] was 4.18 µM (active). In addition, the Z-AUC in assay [2] is -0.668 (inactive); in assay [2] (setting [10]) it was -1.24; in assay [2] (measured here: PEO4 Z-AUC), -0.914.

In the case of `COc1cc(OC)c(NC(=O)Nc2cc(C)on2)cc1Cl`, the Potency result in assay [1] was “inactive”. In addition, the Z-AUC in assay [2] was 1.05 (inactive); in [2] (setting [10]) it was 1.02; in assay [2] (measured here: PEO4 Z-AUC), 1.3. The z-score in [3] (setting [11]) was determined as 0.422; in [3] (setting [12]) it was 0.71; in assay [3] (setting [13]) it was 0.616.

With `COc1ccc([C@@H]2CNC(=O)C2)cc1OC1CCCC1`, the Potency result in [1], in [5], in [6], in assay [7], in assay [8] and in [9] was “inactive” each time. In addition, the Z-AUC in assay [2] is -0.0996 (inactive); in [2] (setting [10]), -0.168; in [2] (measured here: PEO4 Z-AUC), 0.0398. Also, the activity, negative = inhibition in [4] (parasite line A) was 9.55% (inactive); in [4] (parasite line B) it was -3.14% (inactive).

For `CC(Cc1ccc(O)c(O)c1)(NN)C(=O)O` (stereo not given), the Potency entry in [1] was “inactive”. Moreover, the Z-AUC in assay [2] is 1.29 (inactive); in assay [2] (setting [10]), 0.784; in assay [2] (measured here: PEO4 Z-AUC) it was 0.906. The values for the z-score in assay [3] (setting [11]), in assay [3] (setting [12]) and in [3] (setting [13]) were 0.533, 0.304 and 0.315, respectively.

With `Cc1noc(-c2ccc(CSCCC(=O)O)cc2)c1NC(=O)OC(C)c1ccccc1Cl` (stereo not given), the Potency result in [1] was “inactive”. Also, the Z-AUC in assay [2] was -0.506 (inactive); in assay [2] (setting [10]), -0.869; in assay [2] (measured here: PEO4 Z-AUC) it was -0.91. For the same compound, the z-score was -0.684 in [3] (setting [11]), 0.0534 in assay [3] (setting [12]) and 0.402 in assay [3] (setting [13]).

For `Cn1cc(CNCC2CCN(c3ncc(C(=O)NO)cn3)CC2)c2ccccc21`, the values for the Potency in [1], in [2] and in assay [3] (TFE3-RCC UOK109 viability) were 0.0187 µM (active), 0.195 µM (active) and 0.166 µM (active), respectively. Further, the values for the Z-AUC in [2] (setting [10]) and in assay [2] (measured here: PEO4 Z-AUC) were -1.95 and -1.89, respectively. Further, the z-score was -1.71 in [3] (setting [11]), -4.28 in [3] (setting [12]) and -1.68 in [3] (setting [13]).

Turning to `CC(=O)OC[C@@H]1O[C@@H](n2ccc(=O)[nH]c2=O)[C@H](OC(C)=O)[C@H]1OC(C)=O`, in assay [1], the Potency entry was “inactive”. For the same compound, the values for the Z-AUC in assay [2], in [2] (setting [10]) and in assay [2] (measured here: PEO4 Z-AUC) were 0.415 (inactive), 0.423 and 0.195, respectively. For the same compound, the z-score in [3] (setting [11]) amounted to 0.396; in assay [3] (setting [12]) it was 1.22; in assay [3] (setting [13]) it was 0.244.

Consider `CCC[C@@H](C=O)NC(=O)[C@H](CC(C)C)NC(=O)[C@H](CC(C)C)NC(=O)OCc1ccccc1` (Cbz-Leu-Leu-[Nva]-aldehyde), for which the values for the Potency in assay [1] and in assay [3] (TFE3-RCC UOK109 viability) were 0.187 µM (active) and 4.18 µM (active), respectively. Also, the values for the Z-AUC in assay [2], in [2] (setting [10]) and in assay [2] (measured here: PEO4 Z-AUC) were -1.63 (inactive), -1.42 and -1.86, respectively. The figures for the z-score in assay [3] (setting [11]), in assay [3] (setting [12]) and in assay [3] (setting [13]) were -1.03, -2.77 and -1.34, respectively.
